# Reference: PMC7862700, “An all-to-all approach to the identification of sequence-specific readers for epigenetic DNA modifications on cytosine”
# Key:
# Test in all cases: DAPPL (digital affinity profiling via proximity ligation, sequencing); 10 mM Tris-HCl pH 7.5, 50 mM NaCl, 1 mM DTT, 4% glycerol, room temperature, 30 min; GST-TFs on glutathione beads, 16-mer random dsDNA library, 0.1% formaldehyde crosslink after washing; high values mean tight binding
# FLI1 = target: T1, FLI1 (Homo sapiens, UniProt Q01543 1-452); settings: protein: recombinant; tags: N-terminal GST; dsDNA, one strand shown
# T1 sequence: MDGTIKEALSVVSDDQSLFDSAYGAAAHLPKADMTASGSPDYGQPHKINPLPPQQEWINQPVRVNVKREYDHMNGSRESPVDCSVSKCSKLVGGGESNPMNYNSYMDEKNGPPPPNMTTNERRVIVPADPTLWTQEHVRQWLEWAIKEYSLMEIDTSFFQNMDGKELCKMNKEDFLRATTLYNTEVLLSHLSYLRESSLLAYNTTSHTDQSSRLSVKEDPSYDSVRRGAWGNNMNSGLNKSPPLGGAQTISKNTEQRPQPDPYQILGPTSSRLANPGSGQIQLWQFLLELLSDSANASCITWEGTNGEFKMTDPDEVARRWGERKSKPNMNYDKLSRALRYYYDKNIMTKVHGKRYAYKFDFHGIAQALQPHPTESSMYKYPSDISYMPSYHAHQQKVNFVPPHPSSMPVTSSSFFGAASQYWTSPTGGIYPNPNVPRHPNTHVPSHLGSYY
# Procedure, shortened: (§1)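 Yeast served to express human transcription factors as GST fusions, which were then captured on glutathione beads and labelled with DNA barcodes. Pooled with a tag-only sample, they were incubated with 200 nmole of a 16-mer random double-stranded DNA library for 30 min at room temperature in Tris/NaCl/DTT/glycerol buffer, washed, crosslinked with 0.1% formaldehyde, ligated by proximity, amplified by PCR and sequenced. Dividing each hexamer's read frequency for a factor by its frequency for the tag-only sample gives the binding signal.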
# ELK1 = target: T2, ELK1 (Homo sapiens, UniProt P19419 1-428); settings: protein: recombinant; tags: N-terminal GST; dsDNA, one strand shown
# T2 sequence: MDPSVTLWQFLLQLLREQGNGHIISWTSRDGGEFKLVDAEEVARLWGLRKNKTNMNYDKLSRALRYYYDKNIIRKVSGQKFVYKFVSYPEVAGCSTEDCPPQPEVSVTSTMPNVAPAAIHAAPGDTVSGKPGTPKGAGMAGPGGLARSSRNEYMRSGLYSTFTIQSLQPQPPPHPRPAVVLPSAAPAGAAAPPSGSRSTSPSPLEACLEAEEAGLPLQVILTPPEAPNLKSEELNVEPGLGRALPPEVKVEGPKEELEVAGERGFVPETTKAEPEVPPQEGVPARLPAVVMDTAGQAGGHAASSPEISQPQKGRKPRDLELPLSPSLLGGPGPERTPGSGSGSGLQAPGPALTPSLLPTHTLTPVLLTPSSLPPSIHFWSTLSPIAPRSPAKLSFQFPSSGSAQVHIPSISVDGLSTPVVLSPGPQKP
# Procedure, shortened: as §1
# GABPA = target: T3, GABPA (Homo sapiens, UniProt Q06546 1-454); settings: protein: recombinant; tags: N-terminal GST; dsDNA, one strand shown
# T3 sequence: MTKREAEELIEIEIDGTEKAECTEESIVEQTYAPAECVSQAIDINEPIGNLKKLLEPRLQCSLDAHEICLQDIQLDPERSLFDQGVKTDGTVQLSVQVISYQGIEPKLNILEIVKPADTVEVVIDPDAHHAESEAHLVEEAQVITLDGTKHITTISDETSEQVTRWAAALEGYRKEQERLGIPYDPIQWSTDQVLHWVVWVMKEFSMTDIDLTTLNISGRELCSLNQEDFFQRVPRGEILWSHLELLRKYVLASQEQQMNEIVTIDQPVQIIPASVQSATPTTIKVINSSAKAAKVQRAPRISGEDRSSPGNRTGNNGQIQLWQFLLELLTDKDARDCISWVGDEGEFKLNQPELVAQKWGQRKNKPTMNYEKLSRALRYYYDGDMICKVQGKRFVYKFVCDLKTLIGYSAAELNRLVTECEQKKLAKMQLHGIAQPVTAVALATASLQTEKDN
# Procedure, shortened: as §1
# ERG = target: T4, ERG (Homo sapiens, UniProt P11308 1-479); settings: protein: recombinant; tags: N-terminal GST; dsDNA, one strand shown
# T4 sequence: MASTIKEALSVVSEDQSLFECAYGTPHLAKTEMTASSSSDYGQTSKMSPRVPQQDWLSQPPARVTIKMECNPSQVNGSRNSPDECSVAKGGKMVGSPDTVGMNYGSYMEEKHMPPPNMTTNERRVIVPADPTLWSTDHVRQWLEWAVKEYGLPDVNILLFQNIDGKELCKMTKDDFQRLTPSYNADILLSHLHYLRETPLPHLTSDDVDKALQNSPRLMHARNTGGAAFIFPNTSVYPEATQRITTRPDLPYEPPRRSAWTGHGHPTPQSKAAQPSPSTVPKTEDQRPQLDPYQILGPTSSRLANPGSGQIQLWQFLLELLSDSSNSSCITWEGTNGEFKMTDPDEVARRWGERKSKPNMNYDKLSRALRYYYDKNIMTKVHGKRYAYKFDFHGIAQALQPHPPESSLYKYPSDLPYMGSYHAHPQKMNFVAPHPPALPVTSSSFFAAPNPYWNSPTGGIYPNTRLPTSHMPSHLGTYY
# Procedure, shortened: as §1
# ELF1 = ELF1 (Homo sapiens, UniProt P32519 1-619); settings: protein: recombinant; tags: N-terminal GST; dsDNA, one strand shown
# Procedure, shortened: as §1
# EHF = target: T5, EHF (Homo sapiens, UniProt Q9NZC4 1-300); settings: protein: recombinant; tags: N-terminal GST; dsDNA, one strand shown
# T5 sequence: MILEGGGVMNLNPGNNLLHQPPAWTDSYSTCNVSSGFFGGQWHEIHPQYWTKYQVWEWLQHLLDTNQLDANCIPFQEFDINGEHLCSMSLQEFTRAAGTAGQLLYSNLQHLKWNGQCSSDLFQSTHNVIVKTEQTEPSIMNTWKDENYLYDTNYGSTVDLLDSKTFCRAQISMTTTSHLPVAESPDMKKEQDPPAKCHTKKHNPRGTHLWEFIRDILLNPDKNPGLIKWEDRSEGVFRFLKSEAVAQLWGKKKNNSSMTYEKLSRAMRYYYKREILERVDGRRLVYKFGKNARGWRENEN
# Procedure, shortened: as §1
# SPI1 = SPI1 (Homo sapiens, UniProt P17947 1-270); settings: protein: recombinant; tags: N-terminal GST; dsDNA, one strand shown
# Procedure, shortened: as §1
# SPIB = SPIB (Homo sapiens, UniProt Q01892 1-262); settings: protein: recombinant; tags: N-terminal GST; dsDNA, one strand shown
# Procedure, shortened: as §1
# ELK3 = target: T6, ELK3 (Homo sapiens, UniProt P41970 1-407); settings: protein: recombinant; tags: N-terminal GST; dsDNA, one strand shown
# T6 sequence: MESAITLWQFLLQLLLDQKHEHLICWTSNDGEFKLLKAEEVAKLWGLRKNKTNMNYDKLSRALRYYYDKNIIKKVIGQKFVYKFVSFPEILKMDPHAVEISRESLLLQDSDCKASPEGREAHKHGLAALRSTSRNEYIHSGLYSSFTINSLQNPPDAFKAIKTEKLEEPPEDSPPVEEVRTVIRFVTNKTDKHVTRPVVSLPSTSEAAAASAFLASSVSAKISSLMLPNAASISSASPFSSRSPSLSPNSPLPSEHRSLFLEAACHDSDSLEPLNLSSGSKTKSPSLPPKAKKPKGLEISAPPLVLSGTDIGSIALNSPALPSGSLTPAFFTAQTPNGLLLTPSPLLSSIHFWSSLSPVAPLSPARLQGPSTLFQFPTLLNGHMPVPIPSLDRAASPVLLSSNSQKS
# Procedure, shortened: as §1
# FEV = target: T7, FEV (Homo sapiens, UniProt Q99581 1-238); settings: protein: recombinant; tags: N-terminal GST; dsDNA, one strand shown
# T7 sequence: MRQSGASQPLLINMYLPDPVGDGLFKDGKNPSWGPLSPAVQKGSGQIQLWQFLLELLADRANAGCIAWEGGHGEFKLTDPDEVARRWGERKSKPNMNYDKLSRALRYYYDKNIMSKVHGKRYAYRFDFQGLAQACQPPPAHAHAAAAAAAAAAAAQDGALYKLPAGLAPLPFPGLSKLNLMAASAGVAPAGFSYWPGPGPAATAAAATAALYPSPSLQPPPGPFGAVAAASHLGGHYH
# Procedure, shortened: as §1
# ETV5 = ETV5 (Homo sapiens, UniProt P41161 1-510); settings: protein: recombinant; tags: N-terminal GST; dsDNA, one strand shown
# Procedure, shortened: as §1
# HSF1 = HSF1 (Homo sapiens, UniProt Q00613 1-529); settings: protein: recombinant; tags: N-terminal GST; chain copies: 3; dsDNA, one strand shown
# Procedure, shortened: as §1
# SPIC = target: T8, SPIC (Homo sapiens, UniProt Q8N5J4 1-248); settings: protein: recombinant; tags: N-terminal GST; dsDNA, one strand shown
# T8 sequence: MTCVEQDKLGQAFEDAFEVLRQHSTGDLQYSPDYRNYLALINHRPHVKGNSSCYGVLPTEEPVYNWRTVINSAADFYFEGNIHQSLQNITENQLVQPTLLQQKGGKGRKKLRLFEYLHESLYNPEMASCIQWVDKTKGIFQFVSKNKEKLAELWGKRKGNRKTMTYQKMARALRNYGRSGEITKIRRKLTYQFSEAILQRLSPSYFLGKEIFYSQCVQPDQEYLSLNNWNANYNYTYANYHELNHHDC
# Procedure, shortened: as §1
# ELF4 = ELF4 (Homo sapiens, UniProt Q99607 1-663); settings: protein: recombinant; tags: N-terminal GST; dsDNA, one strand shown
# Procedure, shortened: as §1
# ELK4 = target: T9, ELK4 (Homo sapiens, UniProt P28324-2 1-405); settings: protein: recombinant; tags: N-terminal GST; dsDNA, one strand shown
# T9 sequence: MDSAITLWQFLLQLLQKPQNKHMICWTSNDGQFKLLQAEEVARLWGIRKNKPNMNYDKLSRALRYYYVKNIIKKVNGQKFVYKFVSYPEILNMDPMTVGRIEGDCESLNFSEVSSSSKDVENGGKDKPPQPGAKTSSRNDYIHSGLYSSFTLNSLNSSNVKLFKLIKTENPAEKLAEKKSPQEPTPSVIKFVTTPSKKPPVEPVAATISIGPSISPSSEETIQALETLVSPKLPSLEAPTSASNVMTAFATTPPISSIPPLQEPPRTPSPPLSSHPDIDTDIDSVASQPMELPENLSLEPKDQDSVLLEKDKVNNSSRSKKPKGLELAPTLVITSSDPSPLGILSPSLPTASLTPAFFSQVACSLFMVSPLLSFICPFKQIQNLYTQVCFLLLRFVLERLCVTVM
# Procedure, shortened: as §1
# ETV2 = target: T10, ETV2 (Homo sapiens, UniProt O00321 1-342); settings: protein: recombinant; tags: N-terminal GST; dsDNA, one strand shown
# T10 sequence: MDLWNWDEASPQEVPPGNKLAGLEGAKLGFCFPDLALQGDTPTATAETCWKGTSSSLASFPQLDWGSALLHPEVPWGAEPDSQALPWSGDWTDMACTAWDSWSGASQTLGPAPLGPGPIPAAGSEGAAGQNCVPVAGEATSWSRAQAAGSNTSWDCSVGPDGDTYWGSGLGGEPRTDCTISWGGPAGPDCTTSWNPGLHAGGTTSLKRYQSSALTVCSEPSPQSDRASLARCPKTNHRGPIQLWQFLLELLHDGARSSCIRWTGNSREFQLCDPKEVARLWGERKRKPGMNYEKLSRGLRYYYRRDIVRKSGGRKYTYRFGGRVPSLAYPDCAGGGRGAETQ
# Procedure, shortened: as §1
# ELF3 = target: T11, ELF3 (Homo sapiens, UniProt P78545 1-371); settings: protein: recombinant; tags: N-terminal GST; dsDNA, one strand shown
# T11 sequence: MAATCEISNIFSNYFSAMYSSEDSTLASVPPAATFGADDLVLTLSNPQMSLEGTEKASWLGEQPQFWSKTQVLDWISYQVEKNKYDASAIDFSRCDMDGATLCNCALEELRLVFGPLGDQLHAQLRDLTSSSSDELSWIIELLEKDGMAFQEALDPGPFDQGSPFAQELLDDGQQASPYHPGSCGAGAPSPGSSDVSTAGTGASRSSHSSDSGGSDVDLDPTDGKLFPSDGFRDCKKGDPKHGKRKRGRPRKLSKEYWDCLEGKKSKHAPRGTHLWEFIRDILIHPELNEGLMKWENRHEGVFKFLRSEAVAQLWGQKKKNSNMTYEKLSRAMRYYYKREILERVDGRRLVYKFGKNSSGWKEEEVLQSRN
# Procedure, shortened: as §1
# CRX = CRX (Homo sapiens, UniProt O43186 1-299); settings: protein: recombinant; tags: N-terminal GST; dsDNA, one strand shown
# Procedure, shortened: as §1
# ETV1 = ETV1 (Homo sapiens, UniProt P50549 1-477); settings: protein: recombinant; tags: N-terminal GST; dsDNA, one strand shown
# Procedure, shortened: as §1
# SPIB, sequence (Q01892 whole entry): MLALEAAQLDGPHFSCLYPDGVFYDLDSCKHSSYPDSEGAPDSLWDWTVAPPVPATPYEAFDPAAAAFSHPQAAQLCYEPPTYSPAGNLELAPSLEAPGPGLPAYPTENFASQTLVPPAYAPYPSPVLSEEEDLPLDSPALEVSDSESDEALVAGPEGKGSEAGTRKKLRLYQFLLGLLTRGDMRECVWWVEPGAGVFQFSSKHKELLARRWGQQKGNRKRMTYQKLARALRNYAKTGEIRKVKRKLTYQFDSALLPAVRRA
# ETV1, sequence (P50549 whole entry): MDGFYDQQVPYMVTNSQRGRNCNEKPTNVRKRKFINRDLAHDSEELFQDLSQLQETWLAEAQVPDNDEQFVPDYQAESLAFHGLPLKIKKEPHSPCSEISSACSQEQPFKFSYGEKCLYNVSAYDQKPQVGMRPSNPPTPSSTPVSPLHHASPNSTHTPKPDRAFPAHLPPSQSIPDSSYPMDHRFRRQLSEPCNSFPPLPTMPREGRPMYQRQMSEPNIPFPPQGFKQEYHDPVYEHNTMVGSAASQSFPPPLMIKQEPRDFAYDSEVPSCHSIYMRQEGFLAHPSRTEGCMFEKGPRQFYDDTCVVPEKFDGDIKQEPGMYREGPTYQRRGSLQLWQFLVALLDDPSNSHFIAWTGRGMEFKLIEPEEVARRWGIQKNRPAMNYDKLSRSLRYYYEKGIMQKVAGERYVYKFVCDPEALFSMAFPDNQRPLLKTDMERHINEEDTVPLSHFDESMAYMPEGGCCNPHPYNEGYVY
# HSF1, sequence (Q00613 whole entry): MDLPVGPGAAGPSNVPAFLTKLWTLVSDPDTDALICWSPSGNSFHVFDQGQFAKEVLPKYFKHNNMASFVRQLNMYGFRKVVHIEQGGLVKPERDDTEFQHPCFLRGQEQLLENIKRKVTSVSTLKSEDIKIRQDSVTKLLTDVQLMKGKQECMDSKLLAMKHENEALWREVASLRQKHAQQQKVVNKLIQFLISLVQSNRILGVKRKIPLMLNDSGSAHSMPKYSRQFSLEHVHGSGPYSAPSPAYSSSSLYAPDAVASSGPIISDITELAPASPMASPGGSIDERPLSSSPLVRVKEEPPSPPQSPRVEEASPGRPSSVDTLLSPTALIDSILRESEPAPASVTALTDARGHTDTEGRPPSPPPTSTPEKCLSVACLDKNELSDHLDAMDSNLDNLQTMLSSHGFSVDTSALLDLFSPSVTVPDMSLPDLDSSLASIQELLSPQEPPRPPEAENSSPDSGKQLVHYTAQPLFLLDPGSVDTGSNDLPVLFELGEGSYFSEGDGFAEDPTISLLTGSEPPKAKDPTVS
# ELF1, sequence (P32519 whole entry): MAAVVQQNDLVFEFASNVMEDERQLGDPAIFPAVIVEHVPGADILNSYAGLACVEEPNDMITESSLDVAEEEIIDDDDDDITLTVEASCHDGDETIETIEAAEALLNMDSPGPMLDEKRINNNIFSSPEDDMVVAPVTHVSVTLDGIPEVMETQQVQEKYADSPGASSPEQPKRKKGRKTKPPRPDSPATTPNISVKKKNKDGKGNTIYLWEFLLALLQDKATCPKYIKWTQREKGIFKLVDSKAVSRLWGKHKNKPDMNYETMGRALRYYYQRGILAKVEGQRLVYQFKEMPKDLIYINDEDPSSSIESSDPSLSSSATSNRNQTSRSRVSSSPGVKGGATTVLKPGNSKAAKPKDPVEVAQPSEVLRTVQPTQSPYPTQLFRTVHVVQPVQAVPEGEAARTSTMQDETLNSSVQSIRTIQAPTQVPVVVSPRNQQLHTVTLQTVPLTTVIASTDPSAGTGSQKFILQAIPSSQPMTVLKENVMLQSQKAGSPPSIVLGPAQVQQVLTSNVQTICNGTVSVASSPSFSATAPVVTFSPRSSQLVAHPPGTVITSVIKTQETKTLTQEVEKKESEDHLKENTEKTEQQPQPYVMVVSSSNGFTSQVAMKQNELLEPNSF
# CRX, sequence (O43186 whole entry): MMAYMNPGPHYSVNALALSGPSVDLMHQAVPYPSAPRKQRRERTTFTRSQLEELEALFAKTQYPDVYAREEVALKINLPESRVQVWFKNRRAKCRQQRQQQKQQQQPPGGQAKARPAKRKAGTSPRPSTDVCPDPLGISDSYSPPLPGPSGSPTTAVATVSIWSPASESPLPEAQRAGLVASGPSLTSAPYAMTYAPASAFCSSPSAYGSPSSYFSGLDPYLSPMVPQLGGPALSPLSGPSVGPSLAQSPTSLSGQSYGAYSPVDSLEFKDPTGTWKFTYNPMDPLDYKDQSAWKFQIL
# ETV5, sequence (P41161 whole entry): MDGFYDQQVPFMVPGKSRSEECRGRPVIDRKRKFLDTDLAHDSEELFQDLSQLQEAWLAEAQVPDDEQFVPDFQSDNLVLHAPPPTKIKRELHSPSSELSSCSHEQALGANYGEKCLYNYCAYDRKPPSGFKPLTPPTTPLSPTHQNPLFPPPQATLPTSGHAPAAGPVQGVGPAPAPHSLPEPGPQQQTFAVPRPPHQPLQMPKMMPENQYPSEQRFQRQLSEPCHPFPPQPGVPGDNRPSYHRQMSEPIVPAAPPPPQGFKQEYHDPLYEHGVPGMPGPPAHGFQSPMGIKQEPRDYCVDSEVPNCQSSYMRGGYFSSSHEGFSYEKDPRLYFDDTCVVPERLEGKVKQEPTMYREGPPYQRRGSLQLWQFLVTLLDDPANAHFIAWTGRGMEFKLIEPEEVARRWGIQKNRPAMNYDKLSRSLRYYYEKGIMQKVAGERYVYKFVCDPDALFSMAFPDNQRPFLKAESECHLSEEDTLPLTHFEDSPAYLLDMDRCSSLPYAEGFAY
# ELF4, sequence (Q99607 whole entry): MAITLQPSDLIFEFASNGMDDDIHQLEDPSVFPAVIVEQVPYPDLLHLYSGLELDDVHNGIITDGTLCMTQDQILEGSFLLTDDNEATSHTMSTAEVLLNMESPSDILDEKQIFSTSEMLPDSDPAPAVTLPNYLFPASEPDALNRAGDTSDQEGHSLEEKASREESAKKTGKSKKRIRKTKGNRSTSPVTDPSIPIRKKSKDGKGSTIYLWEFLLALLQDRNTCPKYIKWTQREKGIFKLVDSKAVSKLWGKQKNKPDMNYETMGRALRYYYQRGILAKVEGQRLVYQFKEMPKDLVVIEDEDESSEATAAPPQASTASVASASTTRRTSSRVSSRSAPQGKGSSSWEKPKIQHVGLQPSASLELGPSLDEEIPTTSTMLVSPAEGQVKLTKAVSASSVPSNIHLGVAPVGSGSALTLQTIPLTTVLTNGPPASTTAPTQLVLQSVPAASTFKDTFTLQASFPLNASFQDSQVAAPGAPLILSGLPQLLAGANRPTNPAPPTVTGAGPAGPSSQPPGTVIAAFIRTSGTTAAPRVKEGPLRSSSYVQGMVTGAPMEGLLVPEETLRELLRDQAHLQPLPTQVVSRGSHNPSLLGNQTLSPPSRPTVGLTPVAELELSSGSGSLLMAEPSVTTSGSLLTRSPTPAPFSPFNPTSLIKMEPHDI
sequence,measurement,setting,value
TCTGAA,binding signal,FLI1,"1.11 fold enrichment (6-mer frequency, TF over GST control)"
same,binding signal,ELK1,"1.22 fold enrichment (6-mer frequency, TF over GST control)"
same,binding signal,GABPA,"1.13 fold enrichment (6-mer frequency, TF over GST control)"
same,binding signal,ERG,"1.15 fold enrichment (6-mer frequency, TF over GST control)"
same,binding signal,ELF1,"1.18 fold enrichment (6-mer frequency, TF over GST control)"
same,binding signal,EHF,"1.18 fold enrichment (6-mer frequency, TF over GST control)"
same,binding signal,SPI1,"1.18 fold enrichment (6-mer frequency, TF over GST control)"
same,binding signal,SPIB,"1.26 fold enrichment (6-mer frequency, TF over GST control)"
same,binding signal,ELK3,"1.17 fold enrichment (6-mer frequency, TF over GST control)"
same,binding signal,FEV,"1.21 fold enrichment (6-mer frequency, TF over GST control)"
same,binding signal,ETV5,"1.09 fold enrichment (6-mer frequency, TF over GST control)"
same,binding signal,HSF1,"1.23 fold enrichment (6-mer frequency, TF over GST control)"
same,binding signal,SPIC,"1.2 fold enrichment (6-mer frequency, TF over GST control)"
same,binding signal,ELF4,"1.2 fold enrichment (6-mer frequency, TF over GST control)"
same,binding signal,ELK4,"1.14 fold enrichment (6-mer frequency, TF over GST control)"
same,binding signal,ETV2,"1.17 fold enrichment (6-mer frequency, TF over GST control)"
same,binding signal,ELF3,"1.18 fold enrichment (6-mer frequency, TF over GST control)"
same,binding signal,CRX,"1.21 fold enrichment (6-mer frequency, TF over GST control)"
same,binding signal,ETV1,"1.21 fold enrichment (6-mer frequency, TF over GST control)"
